Compound activity as filed in PubChem BioAssay.
Shiga toxin inh – A qHTS for Small Molecule Inhibitors of Shiga Toxin. Vero cells, Shiga toxin protein synthesis inhibition reporter. inhibition, % at 38.7 µM. hit rate 9.2% among 290,000; in the data active = inhibition mostly above about 28%, no sharp cut-off; inactive = mostly below about 43%; note: 0% is about no effect
MARV entry inh – qHTS for inhibitors of binding or entry into cells for Marburg Virus; Potency, µM (titrated, usually from 37.8 µM), for inactives: at the highest dose activity change, negative = inhibition, actives largely listed as inhibitors; hit rate 1.8% among 300,000; AID 540276, 2011; Marburg virus pseudotyped entry inhibition, cell reporter; calls by dose curve; tested in HEK293 cells; note: potency is the fitted concentration of half-maximal effect; % is set by controls: 0 for no effect and ±100 for the full control effect
Lassa entry inh – qHTS for Inhibitors of binding or entry into cells for Lassa Virus; hit rate 1.2% among 300,000; Lassa virus pseudotype entry inhibition, cell reporter; Potency, µM (titrated, usually from 37.9 µM), for the others: at the highest dose activity change, negative = inhibition, usual class: inhibitors; calls by dose curve; tested in HEK293 cells; note: potency is the fitted concentration of half-maximal effect; % is set by controls: 0 for no effect and ±100 for the full control effect; nearly all actives have a fitted effect of over 50% in size
FMDV inh – High Throughput Screening for Foot and Mouth Disease Virus Antivirals; FMDV antiviral cell-based qHTS; hit rate 1.2% among 410,000; Potency, µM (titrated, usually from 57.9 µM), without a hit: at the highest dose activity change, negative = inhibition, hits mostly inhibitors; calls by dose curve; tested in HEK293T cells; note: read-out not given here; potency is the fitted concentration of half-maximal effect; % is set by controls: 0 for no effect and ±100 for the full control effect; nearly all actives have a fitted effect of over 45% in size
Cycloheximide cs – Cycloheximide Counterscreen for Small Molecule Inhibitors of Shiga Toxin. hit rate 12% among 300,000. max response, %. cell reporter, cycloheximide protein synthesis inhibition counterscreen; in the data active = max response mostly above about 13%, no sharp cut-off; inactive = mostly below about 14%; note: read at 38.3 µM for the half of the compounds with a filed dose; 0% is about no effect
HCV inh – qHTS Assay for Inhibitors of Hepatitis C Virus (HCV). hit rate 3.4% among 340,000. Potency, µM (doses to about 41.8 µM), inactives show top-dose activity change, negative = inhibition, actives largely listed as inhibitors. AID 651820, 2012. Huh7.5.1 HCVcc-Cre infection, luciferase reporter, 44 h; active = well fitted inhibition curve with a large enough effect; inconclusive = small, poorly fitted or top-dose-only effect, or another doubt; inactive = no such curve, though single readings can be large or run the other way; note: potency is the fitted concentration of half-maximal effect; % is set by controls: 0 for no effect and ±100 for the full control effect
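Whole-lifecycle infectious HCVcc-Cre system; cells 1,000/well, compound then virus (~0.5 moi) added 4 h after plating, 44 h culture. Luciferase read 15 sec following 15 min substrate incubation, room temp.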
Active calls of the source: *; ? = inconclusive; . = no result shown; [ ] = remark or other dose. This is a sample that favours compounds with a hit; in the whole collection about 13% have one here.

SMILES | Shiga toxin inh | MARV entry inh | Lassa entry inh | FMDV inh | Cycloheximide cs | HCV inh
COc1ccc(NCc2nnc(SCC(=O)NNC(=O)c3ccc(C)cc3)n2C)cc1 | -3.7 | 14.4%[46.1 µM] | 22.8% | -5.3% | 5.0 | 9.9%
Cc1cnc(CNc2ncnc3ccc(-c4ccc(N(C)C)cc4)cc23)cn1 | . | . | . | -6.9% | . | .
CC1N/C(=C\C(=O)c2ccccc2)N(O)C1(C)C (stereo unspecified) | 76.4* | ? | ? | 10.6% | 36.8* | ?
CC(=O)c1c(C)[nH]c(C(=O)COC(=O)C2CC2)c1C | 34.0 | 18.3%[46.1 µM] | 5.2% | 12.7% | 17.5 | 1.8%
COc1ccc(C(=O)/C=C/c2cccs2)c(OC(=O)c2cccc([N+](=O)[O-])c2)c1 | 131.7* | -0.8% | -8.4% | -6.4% | 59.7* | 3.1%
CC(Sc1nnc2ccccn12)C(=O)Nc1ccc2c(c1)OCCO2 (stereo unspecified) | 85.0* | 2.0%[46.1 µM] | 13.1% | 28.9% | 21.4* | 27.1%
CCOc1ccccc1N1CCN(C(=S)NCc2ccccc2)CC1 | -14.4 | ? | ? | 10.8% | 2.0 | 12.7%
Cc1cc(N2CCN(C)CC2)nc2ccc(NC(=S)NCCN3CCc4ccccc4C3)cc12 | -2.7 | -0.3% | . | -22.1% | -3.0 | 11.2µM*
CC(C)C/C(=N/O)c1cn(C)c2ccccc12 | 13.9 | ? | 1.12µM* | 7.6% | 16.8 | -1.9%
CC1CCCC(NC(=O)c2cccc(S(=O)(=O)NCc3ccccc3)c2)C1C (stereo unspecified) | . | . | . | 0.0% | . | ?
CNC(=O)c1c(NC(=O)c2nc3ccccc3s2)sc2c1CCC2 | 94.4* | 2.6% | . | . | 26.4* | .
CSc1ccccc1C(=O)Nc1nc2ccccc2[nH]1 | 73.5* | ? | ? | 50.5% | 39.2* | -12.2%
Cc1sc2ncnc(NCCN3CCOCC3)c2c1C | -10.7 | ? | -28.8% | ? | 1.3 | 11.2µM*
O=C(CSc1n[nH]c(=O)n1C1CC1)Nc1ccc(Cl)cc1Cl | . | . | . | -26.0% | . | -20.1%
CC(O)Cc1nsc(NC(=O)c2cccs2)n1 (stereo unspecified) | 22.6 | . | . | 22.4% | 16.2 | 17.8%
N/C(=N\OC(=O)c1csnn1)c1ccc(C(F)(F)F)cc1 | 71.9* | 0.0%[14.2 µM] | ? | 24.2% | 39.6* | -3.0%
CN1CCN(C2=Nc3ccccc3Oc3ccc(Cl)cc32)CC1 | -11.5 | 11.6µM* | -26.6% | -20.2% | -3.6 | -0.5%[8.37 µM]
Cc1c(C(=O)Nc2ccccc2F)cnn1-c1ccccc1 | 79.8* | . | . | 15.8% | 57.4* | 4.6%
CC1CSc2nc3sc4c(c3c(=O)n21)CCCC4 (stereo unspecified) | 25.9 | ? | 3.7% | 6.3% | 22.1* | -23.1%
COc1ccccc1NS(=O)(=O)c1cccc(NC(=O)Nc2ccccc2)c1 | -2.9 | ? | 14.6µM* | ? | -1.3 | ?
COc1ccccc1CNC(=O)CSc1ccc(C(=O)Nc2ccccc2OC)cc1[N+](=O)[O-] | -11.1 | -4.5% | -14.3% | -13.7% | -1.2 | 1.2%
O=C(Oc1cccc([N+](=O)[O-])c1)c1ccc2c(=O)n3c(nc2c1)CCC3 | . | . | . | -8.8% | . | -9.5%
O=C(N/N=C1/CCS(=O)(=O)c2ccc(F)cc21)c1ccccn1 | 53.9 | -2.8%[46.1 µM] | 23.6%[46.1 µM] | 6.3% | 15.2 | 8.3%
O=C(CN(c1ccc(Cl)cc1)S(=O)(=O)c1ccccc1)N/N=C/c1ccco1 | 17.5 | -22.8% | -20.5% | -12.9% | 4.0 | -21.1%
CCc1ccc(NC(=O)Cn2cccc2)cc1 | 66.2 | 1.5% | 13.9% | 13.0% | 24.6* | -1.1%
Cc1cc(C(=O)Cn2nnc(-c3ccc(Cl)cc3)n2)c(C)n1CC1CCCO1 (stereo unspecified) | 70.1 | -18.6% | ? | . | 16.6* | 7.94µM*
Cc1cccc(C(=O)Nc2ccc3c(c2)ncn3C)c1 | 68.7* | ? | ? | 32.4% | 51.2* | 44.9%
CN(Cc1ccccc1)C(=O)c1ccc(NC(=O)C2CCCN(C(=O)OC(C)(C)C)C2)cc1 (stereo unspecified) | . | . | . | ? | . | 6.31µM*
